Measured values: the supplement of paper PMC10849652
Targets with a hit are over-represented here; the source holds about 8,800 in all. About 0.5% of all pairs of compound and target were hits. Values without a mark were called inactive.

How the values were obtained:
Assay in all cases: log2 fold change, soluble protein after heating vs DMSO (PISA); higher = thermal stabilisation; K562 lysate, 10 uM; active = over 0.2 and 3.5 SD of the protein, either way, in both replicates (recomputed)
lapatinib = compound: CS(=O)(=O)CCNCc1ccc(-c2ccc3ncnc(Nc4ccc(OCc5cccc(F)c5)c(Cl)c4)c3c2)o1 [lapatinib]
In short: (§1)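 The values are log-two fold changes in thermal stability compared with solvent controls and come from duplicates. They were obtained by TMTpro 16plex LC-MS/MS, with channel sums equalised, on the supernatant after 21,000xg for 90 min. That supernatant came from crude K562 extract at 1 mg/mL protein treated with 10 μM compound for 30 min, heated for 3 min across 48°C-58°C, pooled and brought to 0.5% NP-40 at 4°C.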

pictilisib = compound: CS(=O)(=O)N1CCN(Cc2cc3nc(-c4cccc5[nH]ncc45)nc(N4CCOCC4)c3s2)CC1 [pictilisib]
In short: as §1

crizotinib = compound: C[C@@H](Oc1cc(-c2cnn(C3CCNCC3)c2)cnc1N)c1c(Cl)ccc(F)c1Cl [crizotinib]
In short: as §1

[1] = compound: C[C@H](C1=CC=C(C=C1)C(=O)NC2=C3C=CNC3=NC=C2)N
In short: as §1

duvelisib = compound: C[C@H](Nc1ncnc2nc[nH]c12)c1cc2cccc(Cl)c2c(=O)n1-c1ccccc1 [duvelisib]
In short: as §1

gandotinib = compound: Cc1cc(Nc2cc(CN3CCOCC3)c3nc(C)c(Cc4ccc(Cl)cc4F)n3n2)n[nH]1 [gandotinib]
In short: as §1

tozasertib = compound: Cc1cc(Nc2cc(N3CCN(C)CC3)nc(Sc3ccc(NC(=O)C4CC4)cc3)n2)n[nH]1 [tozasertib]
In short: as §1

doramapimod = compound: Cc1ccc(-n2nc(C(C)(C)C)cc2NC(=O)Nc2ccc(OCCN3CCOCC3)c3ccccc23)cc1 [doramapimod]
In short: as §1

bafetinib = compound: Cc1ccc(NC(=O)c2ccc(CN3CC[C@H](N(C)C)C3)c(C(F)(F)F)c2)cc1Nc1nccc(-c2cncnc2)n1 [bafetinib]
In short: as §1

[2] = compound: Cc1cccc(CC(=O)N2CCc3c2ccc(-c2cn(C)c4ncnc(N)c24)c3F)n1
In short: as §1

Sequence of UniProt Q8N960 (Q8N960 whole entry, looked up): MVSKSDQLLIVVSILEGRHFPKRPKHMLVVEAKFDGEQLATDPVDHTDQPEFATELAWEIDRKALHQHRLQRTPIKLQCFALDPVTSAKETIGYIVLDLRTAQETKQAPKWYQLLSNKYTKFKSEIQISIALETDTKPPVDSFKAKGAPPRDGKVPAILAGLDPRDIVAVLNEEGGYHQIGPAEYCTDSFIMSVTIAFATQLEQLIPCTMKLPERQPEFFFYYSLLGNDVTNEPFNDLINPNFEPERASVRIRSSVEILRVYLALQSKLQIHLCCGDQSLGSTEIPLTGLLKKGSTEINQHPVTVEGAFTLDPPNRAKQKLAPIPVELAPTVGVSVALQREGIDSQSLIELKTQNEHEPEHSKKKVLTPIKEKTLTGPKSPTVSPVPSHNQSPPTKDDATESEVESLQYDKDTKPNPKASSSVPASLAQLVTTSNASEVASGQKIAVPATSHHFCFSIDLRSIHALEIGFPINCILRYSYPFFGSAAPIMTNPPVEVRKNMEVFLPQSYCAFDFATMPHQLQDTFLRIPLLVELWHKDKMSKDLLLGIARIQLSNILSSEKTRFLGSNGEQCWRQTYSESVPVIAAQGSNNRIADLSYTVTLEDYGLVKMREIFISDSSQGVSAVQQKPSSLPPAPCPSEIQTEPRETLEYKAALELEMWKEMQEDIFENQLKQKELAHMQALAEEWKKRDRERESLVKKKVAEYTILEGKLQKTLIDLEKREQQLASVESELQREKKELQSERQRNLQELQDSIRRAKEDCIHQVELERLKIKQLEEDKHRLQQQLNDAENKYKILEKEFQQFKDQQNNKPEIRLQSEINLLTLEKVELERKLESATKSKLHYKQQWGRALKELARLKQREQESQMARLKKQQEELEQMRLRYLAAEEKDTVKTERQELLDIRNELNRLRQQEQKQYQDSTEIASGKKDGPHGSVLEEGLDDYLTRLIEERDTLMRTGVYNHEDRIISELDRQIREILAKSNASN
Sequence of UniProt Q8WYN0 (Q8WYN0 whole entry, looked up): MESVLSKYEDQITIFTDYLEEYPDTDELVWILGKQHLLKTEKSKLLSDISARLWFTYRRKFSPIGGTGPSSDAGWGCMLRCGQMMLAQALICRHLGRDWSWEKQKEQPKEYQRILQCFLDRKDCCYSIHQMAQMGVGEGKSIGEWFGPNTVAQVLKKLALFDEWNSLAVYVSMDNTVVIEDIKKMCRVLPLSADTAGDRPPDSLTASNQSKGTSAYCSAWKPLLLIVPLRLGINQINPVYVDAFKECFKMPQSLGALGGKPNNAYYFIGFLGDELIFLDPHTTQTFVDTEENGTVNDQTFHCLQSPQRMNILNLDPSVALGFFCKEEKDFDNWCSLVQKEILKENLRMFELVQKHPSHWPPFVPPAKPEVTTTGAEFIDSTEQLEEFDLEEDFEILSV
Sequence of UniProt O00311 (O00311 whole entry, looked up): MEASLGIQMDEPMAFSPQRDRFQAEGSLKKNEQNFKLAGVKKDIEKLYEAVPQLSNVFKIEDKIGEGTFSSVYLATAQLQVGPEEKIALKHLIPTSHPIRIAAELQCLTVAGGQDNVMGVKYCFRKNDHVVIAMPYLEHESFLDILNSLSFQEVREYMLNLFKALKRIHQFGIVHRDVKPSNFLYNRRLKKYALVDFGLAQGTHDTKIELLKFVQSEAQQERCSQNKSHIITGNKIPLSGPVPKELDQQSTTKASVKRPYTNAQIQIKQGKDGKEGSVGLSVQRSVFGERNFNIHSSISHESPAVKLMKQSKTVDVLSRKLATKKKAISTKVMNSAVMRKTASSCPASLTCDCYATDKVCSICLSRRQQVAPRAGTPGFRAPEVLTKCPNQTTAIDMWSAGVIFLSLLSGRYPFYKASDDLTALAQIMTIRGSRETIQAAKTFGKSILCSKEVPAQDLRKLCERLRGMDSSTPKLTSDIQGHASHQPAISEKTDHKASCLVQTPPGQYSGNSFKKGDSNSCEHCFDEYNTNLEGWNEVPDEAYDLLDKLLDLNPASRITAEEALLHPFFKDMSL
Sequence of UniProt Q12981 (Q12981 whole entry, looked up): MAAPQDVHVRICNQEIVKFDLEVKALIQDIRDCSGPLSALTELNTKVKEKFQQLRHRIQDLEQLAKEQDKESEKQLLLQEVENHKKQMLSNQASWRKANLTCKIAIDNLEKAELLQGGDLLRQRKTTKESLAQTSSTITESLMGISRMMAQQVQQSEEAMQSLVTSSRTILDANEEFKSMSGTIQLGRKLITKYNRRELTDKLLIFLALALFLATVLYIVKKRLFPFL
Sequence of UniProt O75909 (O75909 whole entry, looked up): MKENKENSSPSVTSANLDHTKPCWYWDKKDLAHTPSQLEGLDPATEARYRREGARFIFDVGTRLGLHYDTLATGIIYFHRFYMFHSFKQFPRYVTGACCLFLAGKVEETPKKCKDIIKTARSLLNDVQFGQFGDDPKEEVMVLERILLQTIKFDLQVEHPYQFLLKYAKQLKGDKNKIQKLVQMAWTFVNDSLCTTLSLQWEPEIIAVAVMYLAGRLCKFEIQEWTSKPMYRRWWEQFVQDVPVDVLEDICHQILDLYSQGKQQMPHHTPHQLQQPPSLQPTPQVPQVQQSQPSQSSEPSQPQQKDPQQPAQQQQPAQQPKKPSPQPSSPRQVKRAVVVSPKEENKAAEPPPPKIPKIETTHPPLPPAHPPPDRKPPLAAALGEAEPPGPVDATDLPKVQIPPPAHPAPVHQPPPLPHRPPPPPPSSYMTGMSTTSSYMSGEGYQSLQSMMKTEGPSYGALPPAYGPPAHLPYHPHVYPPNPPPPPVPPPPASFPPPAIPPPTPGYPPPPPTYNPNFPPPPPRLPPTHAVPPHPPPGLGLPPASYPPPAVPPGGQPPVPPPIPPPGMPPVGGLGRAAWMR
Sequence of UniProt O15155 (O15155 whole entry, looked up): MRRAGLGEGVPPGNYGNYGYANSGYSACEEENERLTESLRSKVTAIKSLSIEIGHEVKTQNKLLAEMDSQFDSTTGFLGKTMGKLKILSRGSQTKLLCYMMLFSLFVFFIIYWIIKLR
Sequence of UniProt Q8ND76 (Q8ND76 whole entry, looked up): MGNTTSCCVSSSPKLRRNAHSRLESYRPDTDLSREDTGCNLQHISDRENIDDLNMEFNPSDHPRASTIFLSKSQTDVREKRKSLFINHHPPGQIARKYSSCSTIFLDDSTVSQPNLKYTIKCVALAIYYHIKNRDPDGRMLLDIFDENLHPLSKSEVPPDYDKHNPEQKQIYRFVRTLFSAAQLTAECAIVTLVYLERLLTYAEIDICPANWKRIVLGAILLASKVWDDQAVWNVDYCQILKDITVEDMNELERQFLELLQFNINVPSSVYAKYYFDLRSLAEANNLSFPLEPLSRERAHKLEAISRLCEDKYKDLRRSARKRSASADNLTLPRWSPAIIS
Sequence of UniProt Q9Y2V2 (Q9Y2V2 whole entry, looked up): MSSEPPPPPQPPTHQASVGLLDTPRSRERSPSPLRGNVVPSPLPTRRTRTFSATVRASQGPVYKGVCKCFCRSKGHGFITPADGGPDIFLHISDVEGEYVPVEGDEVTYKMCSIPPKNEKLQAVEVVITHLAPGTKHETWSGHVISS
Sequence of UniProt Q8TCD1 (Q8TCD1 whole entry, looked up): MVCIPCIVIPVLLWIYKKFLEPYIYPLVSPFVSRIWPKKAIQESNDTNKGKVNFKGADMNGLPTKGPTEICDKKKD
Sequence of UniProt P27824 (P27824 whole entry, looked up): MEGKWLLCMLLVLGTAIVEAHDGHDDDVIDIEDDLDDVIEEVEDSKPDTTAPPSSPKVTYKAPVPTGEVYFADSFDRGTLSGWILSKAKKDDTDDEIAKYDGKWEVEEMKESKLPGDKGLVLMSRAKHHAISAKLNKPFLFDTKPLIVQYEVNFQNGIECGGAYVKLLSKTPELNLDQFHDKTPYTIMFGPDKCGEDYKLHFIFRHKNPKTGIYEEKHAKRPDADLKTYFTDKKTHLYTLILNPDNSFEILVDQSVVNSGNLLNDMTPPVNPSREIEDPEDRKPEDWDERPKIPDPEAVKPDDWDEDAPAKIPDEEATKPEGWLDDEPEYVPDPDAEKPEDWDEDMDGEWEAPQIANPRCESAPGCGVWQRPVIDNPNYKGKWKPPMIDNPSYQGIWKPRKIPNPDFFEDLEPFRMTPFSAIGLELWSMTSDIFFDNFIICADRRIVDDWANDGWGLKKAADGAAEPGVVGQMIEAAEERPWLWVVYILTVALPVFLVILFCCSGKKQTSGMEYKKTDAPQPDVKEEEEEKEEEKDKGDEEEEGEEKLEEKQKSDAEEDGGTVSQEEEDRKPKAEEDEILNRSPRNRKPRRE
Sequence of UniProt Q8N4J0 (Q8N4J0 whole entry, looked up): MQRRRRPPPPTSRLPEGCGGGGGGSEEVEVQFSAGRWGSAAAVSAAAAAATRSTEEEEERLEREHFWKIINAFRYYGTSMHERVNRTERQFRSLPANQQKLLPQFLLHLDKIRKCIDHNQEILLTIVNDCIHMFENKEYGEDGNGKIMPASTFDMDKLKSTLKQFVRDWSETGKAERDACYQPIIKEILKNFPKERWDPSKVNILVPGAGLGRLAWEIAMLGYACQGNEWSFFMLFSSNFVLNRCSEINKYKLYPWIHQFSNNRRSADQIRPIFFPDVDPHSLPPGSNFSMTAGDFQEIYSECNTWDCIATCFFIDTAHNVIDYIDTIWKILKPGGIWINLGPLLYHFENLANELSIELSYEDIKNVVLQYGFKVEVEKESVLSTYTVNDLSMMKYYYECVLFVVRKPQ
Sequence of UniProt Q9BYV8 (Q9BYV8 whole entry, looked up): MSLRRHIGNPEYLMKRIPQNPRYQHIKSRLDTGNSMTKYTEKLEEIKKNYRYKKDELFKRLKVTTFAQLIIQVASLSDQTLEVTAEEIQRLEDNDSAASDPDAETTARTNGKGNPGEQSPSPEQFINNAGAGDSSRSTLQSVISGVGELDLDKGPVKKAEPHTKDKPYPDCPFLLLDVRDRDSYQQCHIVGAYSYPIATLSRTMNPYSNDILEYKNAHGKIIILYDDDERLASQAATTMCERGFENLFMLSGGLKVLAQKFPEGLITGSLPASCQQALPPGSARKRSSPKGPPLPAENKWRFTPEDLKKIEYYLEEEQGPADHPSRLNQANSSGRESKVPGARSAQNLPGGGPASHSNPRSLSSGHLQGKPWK
Sequence of UniProt Q9H3K6 (Q9H3K6 whole entry, looked up): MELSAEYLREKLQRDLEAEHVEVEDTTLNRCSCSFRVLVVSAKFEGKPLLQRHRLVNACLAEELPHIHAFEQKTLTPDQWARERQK

Row | Target | log2 fold change (lapatinib) | log2 fold change (pictilisib) | log2 fold change (crizotinib) | log2 fold change [1] | log2 fold change (duvelisib) | log2 fold change (gandotinib) | log2 fold change (tozasertib) | log2 fold change (doramapimod) | log2 fold change (bafetinib) | log2 fold change [2]
1 | ATR (UniProt Q13535) | -0.036 | 0.408 (active) | -0.1 | -0.158 | 0.032 | 0.117 | 0.044 | 0.068 | -0.033 | 0.161
2 | CEP41 (UniProt Q9BYV8) | -0.017 | 0.039 | 0.062 | 0.047 | -0.013 | 0.003 | 0.086 | 0.044 | -0.067 | 0.007
3 | CEP120 (UniProt Q8N960) | -0.076 | -0.007 | -0.034 | -0.105 | 0.005 | 0.016 | -0.096 | 0.107 | -0.257 | 0.129
4 | CCNYL1 (UniProt Q8N7R7) | 0.018 | -0.012 | -0.015 | -0.201 | -0.003 | 0.085 | 0.052 | -0.004 | 0.006 | 0.067
5 | BET1 (UniProt O15155) | -0.051 | -0.034 | -0.004 | -0.004 | 0.01 | -0.006 | 0 | 0.03 | -0.056 | 0.03
6 | ATP2B4 (UniProt P23634) | -0.022 | -0.018 | 0.018 | -0.166 | 0.053 | 0.082 | 0.046 | 0.049 | -0.125 | 0.221 (active)
7 | CCAR2 (UniProt G3V119) | -0.12 |  |  |  |  |  |  |  |  | 
8 | CANX (UniProt D6RHJ3) | -0.017 |  |  |  |  |  |  |  |  | 
9 | CDC16 (UniProt Q13042) | 0.016 | 0 | 0.009 | 0.047 | 0.011 | -0.095 | 0.06 | 0.014 | -0.039 | -0.057
10 | CARNMT1 (UniProt Q8N4J0) | 0.01 | -0.029 | -0.131 | -0.354 (active) | 0.018 | 0.038 | -0.04 | 0.01 | -0.078 | 0.181
11 | CCNY (UniProt Q8ND76) | -0.061 | -0.044 | -0.035 | -0.094 | -0.057 | 0.081 | 0.056 | 0.033 | -0.073 | 0.054
12 | CARHSP1 (UniProt Q9Y2V2) | -0.014 | -0.08 | 0.011 | -0.053 | 0.003 | 0.047 | 0.003 | -0.012 | -0.033 | 0.019
13 | ATAD1 (UniProt Q8NBU5) | -0.158 | 0.012 | -0.022 | -0.081 | -0.051 | 0.386 (active) | 0.017 | 0.015 | -0.008 | 0.012
14 | CAMKK1 isoform 2 (UniProt Q8N5S9) | 0.061 | -0.074 | -0.023 | 0.032 | -0.069 | 0.424 (active) | -0.067 | 0.016 | -0.021 | -0.033
15 | CCNK isoform 4 (UniProt O75909) | 0.001 | 0.013 | -0.008 | -0.213 (active) | 0.044 | 0.161 | -0.023 | 0.113 | -0.051 | 0.109
16 | CDC7 (UniProt O00311) | 0.112 | -0.067 | -0.024 | -0.335 (active) | -0.007 | 0.047 | -0.01 | 0.06 | 0.009 | 0.087

Row | Target | log2 fold change (lapatinib) | log2 fold change (pictilisib) | log2 fold change (crizotinib) | log2 fold change [1] | log2 fold change (duvelisib) | log2 fold change (gandotinib) | log2 fold change (tozasertib) | log2 fold change (doramapimod) | log2 fold change (bafetinib) | log2 fold change [2]
17 | BOLA2 (UniProt Q9H3K6) | -0.038 | -0.035 | 0.02 | 0.46 (active) | 0.03 | -0.088 | 0.069 | 0.033 | 0.094 | -0.064
18 | BRD3 (UniProt Q15059) | 0.014 | 0.004 | -0.022 | -0.333 (active) | 0.1 | 0.147 | 0.048 | -0.074 | -0.016 | 0.154
19 | ATG4A (UniProt Q8WYN0) | -0.017 | -0.02 | -0.033 | -0.061 | -0.009 | -0.025 | 0.044 | 0.008 | -0.014 | 0.063
20 | C18orf32 (UniProt Q8TCD1) | -0.012 | 0.041 | -0.07 | -0.093 | -0.203 | 0.001 | -0.011 | -0.01 | -0.04 | 0.047
21 | CANX isoform 2 (UniProt P27824) | 0.018 | 0.037 | -0.002 | -0.037 | 0.015 | 0.026 | 0.015 | 0.006 | 0.017 | 0.052
22 | CCAR2 (UniProt Q8N163) | 0.002 | -0.061 | -0.067 | -0.009 | -0.015 | 0.058 | 0.026 | 0.022 | -0.011 | 0.06
23 | CALM2 (UniProt P0DP24) | -0.038 | -0.128 | 0.027 | -0.252 | 0.086 | 0.068 | 0.025 | -0.064 | -0.171 | 0.187
24 | CES2 isoform 4 (UniProt O00748) | 0.027 | 0.32 | 0.079 | -0.003 | 0.021 | 0.016 | 0 | 0.015 | 0.154 | 0.036
25 | BORCS5 (UniProt Q969J3) | 0.015 | 0.096 | -0.002 | 0.037 | 0.037 | -0.038 | 0.007 | -0.011 | -0.042 | -0.006
26 | CASP6 (UniProt P55212) | 0.024 | -0.004 | 0.009 | 0.195 | 0.003 | -0.02 | 0.022 | 0.013 | 0.054 | -0.038
27 | C1orf112 (UniProt Q9NSG2) | 0.018 | -0.004 | -0.055 | -0.073 | -0.035 | 0.232 | -0.091 | 0.021 | 0.005 | 0.279 (active)
28 | CDK5RAP2 (UniProt Q96SN8) | -0.182 | -0.04 | -0.035 | -0.032 | 0.023 | -0.092 | 0.024 | 0.003 | 0 | 0.084
29 | BRD4 (UniProt O60885) | 0.044 | 0.015 | -0.03 | -0.06 | 0.013 | 0.019 | -0.031 | 0.016 | -0.024 | -0.006
30 | ATAD3B (UniProt Q5T9A4) | 0.003 | -0.035 | -0.091 | 0.308 (active) | 0.007 | -0.169 | 0.014 | 0.003 | -0.074 | -0.129
31 | BNIP1 (UniProt Q12981) | -0.007 | 0.018 | -0.062 | 0.273 | -0.059 | -0.15 | 0.017 | 0.071 | -0.019 | -0.17
